# Results as given in PubChem BioAssay (Tox21).
# Values joined by “and” are separate entries in the source; they are usually repeats but may differ in a detail not shown here. Equal values may be shown once. Results filed as inconclusive are left out. A call without a number means that no potency is given here. Some compounds were tested as several samples or in several runs, with calls that do not always agree. Active and inactive are the calls of the source. The call rests on the fitted dose curve; in most records, active means well fitted curve in the direction sought with a large enough effect in the repeat runs; inconclusive means weak or mixed curves; inactive means no such curve, though single readings can be large; an effect the other way counts as inactive or inconclusive.
# Columns and labels:
# [1] = qHTS RealTime-Glo MT Cell Viability Assay in HEK293 cells - 16 hour (AID 1224872); further: nearly all actives have a fitted effect of over 50% in size; further: potency means the concentration at half of the fitted maximal effect
# How it was run: (§1)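 Luminescence generated by NanoLuc from substrate produced by living HEK293 cells served as the viability signal. Each value reflects the reading at its stated time point during continuous 40 h compound exposure at 37 C.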
# [2] = qHTS RealTime-Glo MT Cell Viability Assay in HepG2 cells - 8 hour (AID 1224873); further: nearly all actives have a fitted effect of over 55% in size; further: potency means the concentration at half of the fitted maximal effect
# How it was run: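 HepG2 cells mixed with RealTime-Glo MT reagents (NanoLuc plus cell-permeant prosubstrate) were seeded at 600 cells/well, incubated 5 h at 37 C/5% CO2, then pinned with compounds in DMSO; nonlytic luminescence tracked viability during 40 h treatment.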
# [3] = qHTS RealTime-Glo MT Cell Viability Assay in HEK293 cells - 40 hour (AID 1224874); conditions: RealTime-Glo luminescence; max response: stronger effect = lower value; further: nearly all actives have a fitted effect of over 50% in size; further: potency means the concentration at half of the fitted maximal effect
# How it was run: (§2)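 Viable HEK293 cells reduce a cell-permeant prosubstrate; the product diffuses out and is consumed by NanoLuc in the medium to give light. Compounds went in after a 5 h incubation and plates were read over the treatment course.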
# [4] = A CellTox Green Cytotoxicity Assay to monitor cytotoxicity in HepG2 cells - 16 hour (AID 1224876); further: nearly all actives have a fitted effect of over 45% in size; further: potency means the concentration at half of the fitted maximal effect
# How it was run: (§3)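 Using 1536-well format, dye-containing HepG2 suspension was seeded, allowed 5 h at 37 C/5% CO2, dosed by pintool with compounds, positive and negative controls, and imaged for fluorescence across 40 h.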
# [5] = qHTS RealTime-Glo MT Cell Viability Assay in HepG2 cells - 32 hour (AID 1224877); further: nearly all actives have a fitted effect of over 55% in size; further: potency means the concentration at half of the fitted maximal effect
# How it was run: (§4)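 Tox21 10K library screened in qHTS format on HepG2 cells carrying RealTime-Glo reagents. Compounds were added after a 5 h preincubation, and the luminescent signal from continuous culture was measured repeatedly during 40 h treatment.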
# [6] = A CellTox Green Cytotoxicity Assay to monitor cytotoxicity in HepG2 cells - 40 hour (AID 1224879); further: nearly all actives have a fitted effect of over 40% in size; further: potency means the concentration at half of the fitted maximal effect
# How it was run: as §3
# [7] = qHTS RealTime-Glo MT Cell Viability Assay in HEK293 cells - 0 hour (AID 1224880); further: top concentration of the series differs between compounds; nearly all actives have a fitted effect of over 45% in size
# How it was run: as §2
# [8] = A CellTox Green Cytotoxicity Assay to monitor cytotoxicity in HEK293 cells - 32 hour (AID 1224881); further: nearly all actives have a fitted effect of over 40% in size; further: potency means the concentration at half of the fitted maximal effect
# How it was run: (§5)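 Fluorescence intensity, read at 0, 8, 16, 24, 32 and 40 h of compound treatment, reflected dye binding to DNA of dead HEK293 cells; compounds (23 nL, DMSO) were added 5 h after plating cells with reagent.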
# [9] = A CellTox Green Cytotoxicity Assay to monitor cytotoxicity in HepG2 cells - 0 hour (AID 1224882); further: nearly all actives have a fitted effect of over 35% in size
# How it was run: as §3
# [10] = A CellTox Green Cytotoxicity Assay to monitor cytotoxicity in HepG2 cells - 32 hour (AID 1224883); further: nearly all actives have a fitted effect of over 50% in size; further: potency means the concentration at half of the fitted maximal effect
# How it was run: as §3
# [11] = qHTS RealTime-Glo MT Cell Viability Assay in HepG2 cells - 16 hour (AID 1224885); further: nearly all actives have a fitted effect of over 50% in size; further: potency means the concentration at half of the fitted maximal effect
# How it was run: as §4
# [12] = qHTS RealTime-Glo MT Cell Viability Assay in HEK293 cells - 24 hour (AID 1224886); further: nearly all actives have a fitted effect of over 50% in size; further: potency means the concentration at half of the fitted maximal effect
# How it was run: as §1
# [13] = qHTS RealTime-Glo MT Cell Viability Assay in HEK293 cells - 8 hour (AID 1224887); further: nearly all actives have a fitted effect of over 50% in size; further: potency means the concentration at half of the fitted maximal effect
# How it was run: as §2
# [14] = A CellTox Green Cytotoxicity Assay to monitor cytotoxicity in HEK293 cells - 16 hour (AID 1224888); further: nearly all actives have a fitted effect of over 35% in size
# How it was run: as §5
# [15] = qHTS RealTime-Glo MT Cell Viability Assay in HepG2 cells - 0 hour (AID 1224889); further: nearly all actives have a fitted effect of over 50% in size
# How it was run: as §4
# [16] = A CellTox Green Cytotoxicity Assay to monitor cytotoxicity in HepG2 cells - 8 hour (AID 1224890); further: nearly all actives have a fitted effect of over 45% in size; further: potency means the concentration at half of the fitted maximal effect
# How it was run: as §3
# [17] = qHTS assay to identify small molecule antagonists of the estrogen receptor alpha (ER-alpha) signaling pathway using the BG1 cell line in the presence of 0.1 nM 17-beta-estradiol - cell viability counter screen (AID 1259241); further: nearly all actives have a fitted effect of over 40% in size; further: potency means the concentration at half of the fitted maximal effect
# How it was run: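 CellTiter-Fluor read (30 min, 37C) on ER-alpha/ERE-luc VM7Luc4E2 cells; 22 hr compound treatment; agonist 0.1 nM E2 final; same-well multiplex.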
# [18] = A CellTox Green Cytotoxicity Assay to monitor cytotoxicity in HEK293 cells - 24 hour (AID 1224875); further: nearly all actives have a fitted effect of over 45% in size; further: potency means the concentration at half of the fitted maximal effect
# How it was run: as §5
# [19] = A CellTox Green Cytotoxicity Assay to monitor cytotoxicity in HepG2 cells - 24 hour (AID 1224878); further: nearly all actives have a fitted effect of over 45% in size; further: potency means the concentration at half of the fitted maximal effect
# How it was run: as §3
# [20] = A CellTox Green Cytotoxicity Assay to monitor cytotoxicity in HEK293 cells - 8 hour (AID 1224884); further: nearly all actives have a fitted effect of over 35% in size
# How it was run: as §5
structure (smiles),measurement,setting,value
CC1=C(/C=C/C(C)=C/C=C/C(C)=C/C(=O)Nc2ccc(O)cc2)C(C)(C)CCC1,Potency,[1],796 nM (active) and 477 nM (active)
same,Potency,[2],inactive and 23.9 µM (active)
same,Potency,[3],893 nM (active) and 425 nM (active)
same,Potency,[4],inactive
same,Potency,[5],inactive and 26.8 µM (active)
same,Potency,[6],50.2 µM (active) and 23.9 µM (active)
same,Potency,[7],inactive
same,Potency,[8],inactive
same,Potency,[9],inactive
same,Potency,[10],50.2 µM (active) and 26.8 µM (active)
same,Potency,[11],inactive and 26.8 µM (active)
same,Potency,[12],893 nM (active) and 338 nM (active)
same,Potency,[13],710 nM (active) and 239 nM (active)
same,Potency,[14],inactive
same,Potency,[15],inactive
same,Potency,[16],inactive
same,Potency,[17],55.9 µM (active) and 11.9 µM (active)
CC(CN(C)C)CN1c2ccccc2CCc2ccccc21 (centres undefined),Potency,[1],inactive
same,Potency,[2],inactive
same,Potency,[18],inactive
same,Potency,[5],inactive
same,Potency,[6],23.9 µM (active)
same,Potency,[7],inactive
same,Potency,[8],inactive
same,Potency,[10],23.9 µM (active)
same,Potency,[11],inactive
same,Potency,[13],inactive
same,Potency,[14],inactive
same,Potency,[15],inactive
same,Potency,[16],inactive
same,Potency,[17],inactive
CCN(CC)CCNc1ccc(CO)c2sc3ccccc3c(=O)c12,Potency,[1],16.9 µM (active)
same,Potency,[3],16.9 µM (active)
same,Potency,[18],inactive
same,Potency,[4],16.9 µM (active)
same,Potency,[5],23.9 µM (active)
same,Potency,[19],16.9 µM (active)
same,Potency,[6],13.4 µM (active)
same,Potency,[7],inactive
same,Potency,[8],inactive
same,Potency,[9],inactive
same,Potency,[10],13.4 µM (active)
same,Potency,[20],inactive
same,Potency,[11],23.9 µM (active)
same,Potency,[12],16.9 µM (active)
same,Potency,[14],inactive
same,Potency,[15],inactive
same,Potency,[16],inactive
CCOC(=O)COc1ccc(C)cc1,Potency,[1],inactive
same,Potency,[2],inactive
same,max response,[3],0.285% (inactive)
same,Potency,[4],inactive
same,Potency,[5],inactive
same,Potency,[19],inactive
same,Potency,[6],inactive
same,Potency,[7],inactive
same,Potency,[9],inactive
same,Potency,[10],inactive
same,Potency,[20],inactive
same,Potency,[11],inactive
same,Potency,[12],inactive
same,Potency,[13],inactive
same,Potency,[14],inactive
same,Potency,[15],inactive
same,Potency,[17],inactive
Nc1ncnc2c1ncn2[C@@H]1O[C@H](COP(=O)(O)O)[C@@H](O)[C@H]1O,Potency,[1],inactive
same,max response,[3],3.96% (inactive)
same,Potency,[18],inactive
same,Potency,[4],inactive
same,Potency,[5],inactive
same,Potency,[19],inactive
same,Potency,[6],inactive
same,Potency,[7],inactive
same,Potency,[8],inactive
same,Potency,[9],inactive
same,Potency,[10],inactive
same,Potency,[20],inactive
same,Potency,[12],inactive
same,Potency,[13],inactive
same,Potency,[14],inactive
same,Potency,[16],inactive
same,Potency,[17],inactive
O=C1NCCN1CCN1CCC(c2cn(-c3ccc(F)cc3)c3ccc(Cl)cc23)CC1,Potency,[1],23.9 µM (active)
same,Potency,[3],12 µM (active)
same,Potency,[18],23.9 µM (active)
same,Potency,[4],26.8 µM (active)
same,Potency,[5],26.8 µM (active)
same,Potency,[19],26.8 µM (active)
same,Potency,[6],26.8 µM (active)
same,Potency,[7],inactive
same,Potency,[8],23.9 µM (active)
same,Potency,[9],inactive
same,Potency,[10],26.8 µM (active)
same,Potency,[20],inactive
same,Potency,[11],23.9 µM (active)
same,Potency,[12],21.3 µM (active)
same,Potency,[15],inactive
CCc1c(C(=O)O)c(=O)cnn1-c1ccc(Cl)cc1,Potency,[1],inactive
same,Potency,[2],inactive
same,max response,[3],18.5% (inactive)
same,Potency,[4],inactive
same,Potency,[5],inactive
same,Potency,[19],inactive
same,Potency,[6],inactive
same,Potency,[7],inactive
same,Potency,[9],inactive
same,Potency,[10],inactive
same,Potency,[20],inactive
same,Potency,[11],inactive
same,Potency,[12],inactive
same,Potency,[13],inactive
same,Potency,[14],inactive
same,Potency,[15],inactive
same,Potency,[16],inactive
same,Potency,[17],inactive
C[C@@]12C(=O)OC(=O)[C@]1(C)C1CCC2O1,Potency,[1],5.35 µM (active)
same,Potency,[3],6.01 µM (active)
same,Potency,[18],inactive
same,Potency,[4],23.9 µM (active)
same,Potency,[5],1.51 µM (active)
same,Potency,[19],19 µM (active)
same,Potency,[6],10.7 µM (active)
same,Potency,[7],inactive
same,Potency,[8],inactive
same,Potency,[9],inactive
same,Potency,[10],9.52 µM (active)
same,Potency,[12],6.74 µM (active)
same,Potency,[14],inactive
same,Potency,[15],inactive
same,Potency,[16],23.9 µM (active)
C/C=C/c1ccc(OC)c(OC)c1,Potency,[1],inactive
same,Potency,[2],inactive
same,Potency,[18],inactive
same,Potency,[4],inactive
same,Potency,[5],inactive
same,Potency,[19],inactive
same,Potency,[6],inactive
same,Potency,[7],inactive
same,Potency,[8],inactive
same,Potency,[10],inactive
same,Potency,[20],inactive
same,Potency,[11],inactive
same,Potency,[12],inactive
same,Potency,[13],inactive
same,Potency,[14],inactive
same,Potency,[15],inactive
same,Potency,[16],inactive
same,Potency,[17],inactive
Cc1cncc(C)c1,Potency,[1],inactive
same,Potency,[2],inactive
same,max response,[3],0.584% (inactive)
same,Potency,[4],inactive
same,Potency,[5],inactive
same,Potency,[19],inactive
same,Potency,[6],inactive
same,Potency,[7],inactive
same,Potency,[9],inactive
same,Potency,[10],inactive
same,Potency,[11],inactive
same,Potency,[12],inactive
same,Potency,[13],inactive
same,Potency,[15],inactive
same,Potency,[16],inactive
same,Potency,[17],inactive
C=C[C@](C)(O)CC[C@@H]1[C@@]2(C)CCCC(C)(C)[C@@H]2CC[C@@]1(C)O,Potency,[1],19.5 µM (active)
same,Potency,[2],49 µM (active)
same,Potency,[3],21.9 µM (active)
same,Potency,[4],54.9 µM (active)
same,Potency,[19],49 µM (active)
same,Potency,[6],49 µM (active)
same,Potency,[7],inactive
same,Potency,[8],43.6 µM (active)
same,Potency,[9],inactive
same,Potency,[10],49 µM (active)
same,Potency,[11],49 µM (active)
same,Potency,[12],21.9 µM (active)
same,Potency,[15],inactive
same,Potency,[16],54.9 µM (active)
same,Potency,[17],inactive
COc1cccc(CCc2ccccc2OCC(CN(C)C)OC(=O)CCC(=O)O)c1 (centres undefined),Potency,[1],inactive
same,Potency,[2],inactive
same,Potency,[5],inactive
same,Potency,[6],26.8 µM (active)
same,Potency,[7],inactive
same,Potency,[8],inactive
same,Potency,[20],inactive
same,Potency,[11],inactive
same,Potency,[12],inactive
same,Potency,[13],inactive
same,Potency,[14],inactive
same,Potency,[15],inactive
same,Potency,[16],inactive
same,Potency,[17],inactive
CCO[Si](CCCSSSSCCC[Si](OCC)(OCC)OCC)(OCC)OCC,Potency,[1],inactive
same,Potency,[2],inactive
same,max response,[3],-16.8% (inactive)
same,Potency,[4],inactive
same,Potency,[5],inactive
same,Potency,[19],inactive
same,Potency,[6],inactive
same,Potency,[7],inactive
same,Potency,[9],inactive
same,Potency,[10],inactive
same,Potency,[20],inactive
same,Potency,[11],inactive
same,Potency,[12],inactive
same,Potency,[13],inactive
same,Potency,[15],inactive
same,Potency,[16],inactive
same,Potency,[17],inactive
COc1ccc(-n2nc(CCC(=O)N(C)O)cc2-c2ccc(Cl)cc2)cc1,Potency,[1],inactive
same,Potency,[2],inactive
same,Potency,[18],inactive
same,Potency,[4],inactive
same,Potency,[5],inactive
same,Potency,[7],inactive
same,Potency,[8],inactive
same,Potency,[9],inactive
same,Potency,[20],inactive
same,Potency,[11],inactive
same,Potency,[13],inactive
same,Potency,[14],inactive
same,Potency,[16],inactive
same,Potency,[17],inactive
